# Data as given in the supplement of paper PMC8728848.
# Many of the other results were omitted from the sample, so the strongest signals are more common in it than they were.
# Legend:
# Experiment in all cases: glycan array binding signal (z-score within array); higher = stronger binding
# Settings in all cases: glycan notation: IUPAC condensed, linker removed
# [1] = target: Fuc(a1-2)Gal(b1-3)GlcNAc(b1-2)Man(a1-3)[Fuc(a1-2)Gal(b1-3)GlcNAc(b1-2)Man(a1-6)]Man(b1-4)GlcNAc(b1-4)GlcNAc
# How it was run: (§1)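 Glycan array data came from 3228 arrays in the Consortium for Functional Glycomics database, and only arrays with an available protein sequence were kept. Glycan names were put into IUPAC-condensed notation, and columns mapping to the same glycan were averaged. The binding signal is a within-array Z-score, averaged across arrays of one protein sequence run at different concentrations or buffers and across linkers. A negative Z-score can be read as non-binding.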
# [2] = target: Fuc(a1-2)Gal(b1-3)[Fuc(a1-4)]GlcNAc(b1-2)Man(a1-3)[Fuc(a1-2)Gal(b1-3)[Fuc(a1-4)]GlcNAc(b1-2)Man(a1-6)]Man(b1-4)GlcNAc(b1-4)[Fuc(a1-6)]GlcNAc(b1-4)[Fuc(a1-6)]GlcNAc
# How it was run: as §1
# [3] = target: Fuc(a1-2)Gal(b1-4)GlcNAc(b1-2)Man(a1-3)[Fuc(a1-2)Gal(b1-4)GlcNAc(b1-2)Man(a1-6)]Man(b1-4)GlcNAc(b1-4)[Fuc(a1-6)]GlcNAc
# How it was run: as §1
# [4] = target: Fuc(a1-2)Gal(b1-4)[Fuc(a1-3)]GlcNAc(b1-2)Man(a1-3)[Fuc(a1-2)Gal(b1-4)[Fuc(a1-3)]GlcNAc(b1-2)Man(a1-6)]Man(b1-4)GlcNAc(b1-4)[Fuc(a1-6)]GlcNAc
# How it was run: as §1
# [5] = target: Fuc(a1-2)[Gal(a1-3)]Gal(b1-4)[Fuc(a1-3)]GlcNAc
# How it was run: as §1
# [6] = target: Fuc(a1-2)[GalNAc(a1-3)]Gal(b1-4)[Fuc(a1-3)]GlcNAc(b1-3)GalNAc
# How it was run: as §1
# [7] = target: Fuc(a1-2)[GalNAc(a1-4)]Gal(b1-4)GlcNAc
# How it was run: as §1
# [8] = target: Fuc(a1-3)[Gal(b1-4)]GlcNAc6S
# How it was run: as §1
# Fuc(b1-3)GlcNAc = target: Fuc(b1-3)GlcNAc
# How it was run: as §1
# [9] = target: Gal(a1-3)Gal(b1-3)GlcNAc(b1-2)Man
# How it was run: as §1
# [10] = target: Gal(a1-3)Gal(b1-4)[Fuc(a1-3)]GlcNAc
# How it was run: as §1
# Gal(a1-3)GalNAc = target: Gal(a1-3)GalNAc
# How it was run: as §1
# [11] = target: Gal(a1-3)[Gal(a1-4)]Gal(b1-4)GlcNAc
# How it was run: as §1
# Gal(a1-4)Gal(b1-4)Glc = target: Gal(a1-4)Gal(b1-4)Glc
# How it was run: as §1
# [12] = target: Gal(b1-3)GalNAc(a1-3)[Fuc(a1-2)]Gal(b1-4)GlcNAc
# How it was run: as §1
# [13] = target: Gal(b1-3)GlcNAc(b1-3)GalNAc
# How it was run: as §1
# Gal(b1-3)GlcNAc6S = target: Gal(b1-3)GlcNAc6S
# How it was run: as §1
# [14] = target: Gal(b1-3)[Fuc(a1-4)]GlcNAc(b1-2)Man
# How it was run: as §1
# [15] = target: Gal(b1-3)[Fuc(a1-4)]GlcNAc(b1-2)Man(a1-3)[Gal(b1-3)[Fuc(a1-4)]GlcNAc(b1-2)Man(a1-6)]Man(b1-4)GlcNAc(b1-4)[Fuc(a1-6)]GlcNAc
# How it was run: as §1
# [16] = target: Gal(b1-3)[Fuc(a1-4)]GlcNAc(b1-6)GalNAc
# How it was run: as §1
# [17] = target: Gal(b1-4)GlcNAc(b1-3)Gal(b1-4)GlcNAc(b1-2)Man(a1-3)[Gal(b1-4)GlcNAc(b1-3)Gal(b1-4)GlcNAc(b1-2)Man(a1-6)]Man(b1-4)GlcNAc(b1-4)GlcNAc
# How it was run: as §1
# [18] = target: Gal(b1-4)GlcNAc(b1-3)Gal(b1-4)GlcNAc(b1-2)[Gal(b1-4)GlcNAc(b1-3)Gal(b1-4)GlcNAc(b1-6)]Man(a1-6)[Gal(b1-4)GlcNAc(b1-3)Gal(b1-4)GlcNAc(b1-2)Man(a1-3)]Man(b1-4)GlcNAc(b1-4)[Fuc(a1-6)]GlcNAc
# How it was run: as §1
# [19] = target: Gal(b1-4)GlcNAc(b1-3)Gal(b1-4)GlcNAc(b1-3)Gal(b1-4)GlcNAc(b1-2)Man(a1-3)[Gal(b1-4)GlcNAc(b1-3)Gal(b1-4)GlcNAc(b1-3)Gal(b1-4)GlcNAc(b1-2)Man(a1-6)]Man(b1-4)GlcNAc(b1-4)GlcNAc
# How it was run: as §1
# [20] = target: GalNAc(a1-3)GalNAc(b1-3)Gal(a1-4)Gal(b1-4)Glc
# How it was run: as §1
# GalNAc(b1-4)GlcNAc = target: GalNAc(b1-4)GlcNAc
# How it was run: as §1
# [21] = target: GalNAc(b1-4)GlcNAc(b1-3)GalNAc(b1-4)GlcNAc
# How it was run: as §1
# [22] = target: GlcNAc(a1-4)Gal(b1-4)GlcNAc(b1-3)Gal(b1-4)GlcNAc
# How it was run: as §1
# [23] = target: GlcNAc(b1-3)Gal(b1-4)GlcNAc(b1-2)[GlcNAc(b1-3)Gal(b1-4)GlcNAc(b1-6)]Man(a1-6)[GlcNAc(b1-3)Gal(b1-4)GlcNAc(b1-2)Man(a1-3)]Man(b1-4)GlcNAc(b1-4)GlcNAc
# How it was run: as §1
# [24] = target: GlcNAc(b1-3)Gal(b1-4)GlcNAc(b1-3)Gal(b1-4)GlcNAc(b1-2)Man(a1-3)[GlcNAc(b1-3)Gal(b1-4)GlcNAc(b1-3)Gal(b1-4)GlcNAc(b1-2)Man(a1-6)]Man(b1-4)GlcNAc(b1-4)GlcNAc
# How it was run: as §1
# [25] = target: GlcNAc(b1-3)Gal(b1-4)GlcNAc(b1-3)GalNAc
# How it was run: as §1
# GlcNAc(b1-3)GalNAc = target: GlcNAc(b1-3)GalNAc
# How it was run: as §1
# [26] = target: Neu5Ac(a2-3)Gal(b1-3)GalNAc6S
# How it was run: as §1
# [27] = target: Neu5Ac(a2-3)Gal(b1-4)GlcNAc(b1-2)[Neu5Ac(a2-3)Gal(b1-4)GlcNAc(b1-4)]Man(a1-3)[GlcNAc(b1-4)][Neu5Ac(a2-3)Gal(b1-4)GlcNAc(b1-2)[Neu5Ac(a2-3)Gal(b1-4)GlcNAc(b1-6)]Man(a1-6)]Man(b1-4)GlcNAc(b1-4)GlcNAc
# How it was run: as §1
# [28] = target: Neu5Ac(a2-3)Gal(b1-4)[Fuc(a1-3)]GlcNAc(b1-2)Man
# How it was run: as §1
# [29] = target: Neu5Ac(a2-3)Gal(b1-4)[Fuc(a1-3)]GlcNAc(b1-3)Gal(b1-4)GlcNAc
# How it was run: as §1
# Neu5Ac(a2-6)Gal = target: Neu5Ac(a2-6)Gal
# How it was run: as §1
# [30] = target: Neu5Ac(a2-6)Gal(b1-4)GlcNAc(b1-2)Man
# How it was run: as §1
# [31] = target: Neu5Ac(a2-6)Gal(b1-4)GlcNAc(b1-2)Man(a1-3)[GlcNAc(b1-4)][Neu5Ac(a2-6)Gal(b1-4)GlcNAc(b1-2)Man(a1-6)]Man(b1-4)GlcNAc(b1-4)GlcNAc
# How it was run: as §1
# [32] = target: Neu5Ac(a2-6)Gal(b1-4)GlcNAc(b1-2)[Neu5Ac(a2-6)Gal(b1-4)GlcNAc(b1-4)]Man(a1-3)[GlcNAc(b1-4)][Neu5Ac(a2-6)Gal(b1-4)GlcNAc(b1-4)Man(a1-6)]Man(b1-4)GlcNAc(b1-4)GlcNAc
# How it was run: as §1
# [33] = target: Neu5Ac(a2-6)Gal(b1-4)GlcNAc(b1-3)Gal(b1-4)GlcNAc(b1-3)Gal(b1-4)GlcNAc(b1-2)Man(a1-3)[Neu5Ac(a2-6)Gal(b1-4)GlcNAc(b1-3)Gal(b1-4)GlcNAc(b1-3)Gal(b1-4)GlcNAc(b1-2)Man(a1-6)]GalNAc
# How it was run: as §1
# [34] = target: Neu5Ac(a2-8)Neu5Ac(a2-8)Neu5Ac(a2-3)Gal(b1-4)Glc
# How it was run: as §1
# [35] = target: Neu5Gc(b2-6)Gal(b1-4)GlcNAc
# How it was run: as §1
binder,measurement,setting,value
"YASPKCFRYPNGVLACT [Odorranalectin (Odorrana grahami), B3TFE9_RANGR]",glycan array binding signal (z-score),[1],0.133
same,glycan array binding signal (z-score),[2],1.89
same,glycan array binding signal (z-score),[3],-0.142
same,glycan array binding signal (z-score),[4],3.75
same,glycan array binding signal (z-score),[5],0.56
same,glycan array binding signal (z-score),[6],2.29
same,glycan array binding signal (z-score),[7],-0.278
same,glycan array binding signal (z-score),[8],-0.198
same,glycan array binding signal (z-score),Fuc(b1-3)GlcNAc,-0.094
same,glycan array binding signal (z-score),[9],-0.387
same,glycan array binding signal (z-score),[10],-0.625
same,glycan array binding signal (z-score),Gal(a1-3)GalNAc,0.618
same,glycan array binding signal (z-score),[11],1.47
same,glycan array binding signal (z-score),Gal(a1-4)Gal(b1-4)Glc,0.575
same,glycan array binding signal (z-score),[12],-0.258
same,glycan array binding signal (z-score),[13],-0.188
same,glycan array binding signal (z-score),Gal(b1-3)GlcNAc6S,-0.064
same,glycan array binding signal (z-score),[14],3.92
same,glycan array binding signal (z-score),[15],-0.246
same,glycan array binding signal (z-score),[16],-0.061
same,glycan array binding signal (z-score),[17],7.59
same,glycan array binding signal (z-score),[18],0.555
same,glycan array binding signal (z-score),[19],2.11
same,glycan array binding signal (z-score),[20],-0.385
same,glycan array binding signal (z-score),GalNAc(b1-4)GlcNAc,4.83
same,glycan array binding signal (z-score),[21],0.347
same,glycan array binding signal (z-score),[22],-0.376
same,glycan array binding signal (z-score),[23],8.95
same,glycan array binding signal (z-score),[24],3.67
same,glycan array binding signal (z-score),[25],0.083
same,glycan array binding signal (z-score),GlcNAc(b1-3)GalNAc,-0.315
same,glycan array binding signal (z-score),[26],0.438
same,glycan array binding signal (z-score),[27],-0.481
same,glycan array binding signal (z-score),[28],-0.405
same,glycan array binding signal (z-score),[29],-0.026
same,glycan array binding signal (z-score),Neu5Ac(a2-6)Gal,-0.415
same,glycan array binding signal (z-score),[30],-0.092
same,glycan array binding signal (z-score),[31],-0.309
same,glycan array binding signal (z-score),[32],-0.055
same,glycan array binding signal (z-score),[33],7.51
same,glycan array binding signal (z-score),[34],-0.429
same,glycan array binding signal (z-score),[35],-0.155
